Assay [1] in a line: NCI Yeast Anticancer Drug Screen. Data for the rad50 strain (AID 155).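 Note: 0% = growth of vehicle-only cultures of the same strain.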 As to conditions: S. cerevisiae rad50 strain growth inhibition; at 50.0 µM; active compounds read high. The gist of the method:
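A DNA repair-deficient yeast mutant serves as the test organism; compound-induced growth inhibition is calculated against vehicle-treated cells.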

Assay [2] can be described thus: NCI Yeast Anticancer Drug Screen. Data for the mec2-1 strain (AID 157). As to conditions: S. cerevisiae mec2-1 strain, at 50.0 µM, active compounds read high. The gist of the method:
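Mutant yeast (mec2-1) grown with compound; growth inhibition relative to vehicle control reported.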

Assay [3] in a line: NCI Yeast Anticancer Drug Screen. Data for the sgs1 mgt1 strain (AID 161).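 Note: 0% = growth of cultures given vehicle only.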 As to conditions: S. cerevisiae sgs1 mgt1 strain, at 50.0 µM, active compounds read high. A digest of the protocol: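 Yeast cells carrying a defined DNA-repair defect were exposed to test compounds. Growth inhibition was measured relative to vehicle-treated controls.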
Assay [4] can be described thus: NCI Yeast Anticancer Drug Screen. Data for the cln2 rad14 strain (AID 165).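 Note: 0% = growth equal to vehicle treated cultures.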 Particulars: S. cerevisiae cln2 rad14 strain, at 50.0 µM, active compounds read high. A digest of the protocol: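 Readout is yeast growth inhibition versus vehicle-treated controls, using a strain with cln2 and rad14 alterations exposed to compound.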
The nature of assay [5]: NCI Yeast Anticancer Drug Screen. Data for the bub3 strain (AID 167). Particulars: S. cerevisiae bub3 mutant strain, at 50.0 µM, active compounds read high. A digest of the protocol: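 Inhibition values come from growth of compound-treated mutant yeast normalised to vehicle-treated controls.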
Assay [6] in a line: NCI Yeast Anticancer Drug Screen. Data for the mlh1 rad18 strain (AID 175). As to conditions: S. cerevisiae mlh1 rad18 strain growth inhibition; at 50.0 µM; active compounds read high. The gist of the method:
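Genetically defined yeast (DNA repair-deficient) exposed to compounds; growth inhibition determined relative to vehicle.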

The record followed here is PubChem BioAssay (NCI).

The panel holds about 79,000 compounds, 15% with a hit somewhere; the sample as a whole holds those more often. Values without a mark were called inactive. Calls of active or inactive are those of the source. Cut-off read from the data, not from the text of the source: active = growth inhibition above about 70%; inactive = the rest.

Consider `COc1cc(NCCC2CCCCN2C)c2ncccc2c1` (stereo unspecified), for which the growth inhibition in assay [1] is -3.9%; in assay [2], -22.4%; in assay [3] it was 8.55%; in assay [4] it was 1.8%; in assay [5], 13.6%; in assay [6], 22.1%.

With `O=C(O)CCCCC(=O)c1ccccc1`, the growth inhibition is 30.6% in assay [1]; 12.2% in assay [2]; 21% in assay [3]; -0.25% in assay [4]; 26.6% in assay [5]; 24.9% in assay [6].

As to `Cc1ncc(CO)c(/C=N/NC(=O)c2ccncc2)c1O`, the growth inhibition in assay [1] was 14.3%; in assay [2] it was 9.4%; in assay [3], 11.7%; in assay [4], -35.5%; in assay [5] it was 15.8%; in assay [6] it was 17.6%.

`CC(C)CCCC(C)C1CCC2C3CC=C4CCCCC4(C)C3CCC12C` (stereo unspecified): the growth inhibition is -22.4% in assay [1]; -4.25% in assay [2]; -3.85% in assay [3]; -5.45% in assay [4]; -5.05% in assay [5]; -23.6% in assay [6].

Take `COc1ccc(C2C(C)C(=O)C(C)C(c3ccc(OC)cc3)N2N=O)cc1` (stereo unspecified): the growth inhibition was 3.15% in assay [1]; 6.4% in assay [2]; 15.6% in assay [3]; -1.2% in assay [4]; 26.6% in assay [5]; 32.8% in assay [6].

For the molecule `Cn1c(=O)c2ccccc2c2cc(Br)ccc21`, the growth inhibition in assay [1] is 41.1%; in assay [2] it was 6.05%; in assay [3] it was 4.15%; in assay [4], -14.8%; in assay [5], 7.8%; in assay [6], 20.6%.

As for `C/C(CCc1cnc2ccccc2c1)=N/NC(N)=O`, the growth inhibition in assay [1] was 69.2%; in assay [2], 27.5%; in assay [3], 85.7% (active); in assay [4], 37.8%; in assay [5], 67.3%; in assay [6], 95.6% (active).

Consider `CCC(=O)c1ccc([N+](=O)[O-])cc1`, for which the growth inhibition is -14.2% in assay [1]; -18.2% in assay [2]; -24.7% in assay [3]; -59.4% in assay [4]; 1.95% in assay [5]; -10.2% in assay [6].

Regarding `CCN(CC)C(=O)Oc1cc(C)c([N+](C)(C)C)cc1C(C)C`, the growth inhibition in assay [1] was 10.1%; in assay [2], 6.7%; in assay [3], 13.2%; in assay [4], 17.8%; in assay [5] it was 24.6%; in assay [6] it was -27.7%.

Take `C=C(C)CCC[C@@H](C)C1CCC2(C)[C@@H]3CCC4C(C)(C)[C@@H](O)CC[C@@]45C[C@@]35CC[C@]12C` (stereo partly specified): the growth inhibition in assay [1] is 31.1%; in assay [2], 0.45%; in assay [3] it was 25.4%; in assay [4], 0.5%; in assay [5], 18%; in assay [6] it was 23.1%.

In the case of `O=C(N/C=C\NC(=O)Nc1cccc(Cl)c1)Nc1cccc(Cl)c1`, the growth inhibition was 40.8% in assay [1]; 16.1% in assay [2]; 15.8% in assay [3]; 15.8% in assay [4]; -1.95% in assay [5]; 18.8% in assay [6].

Consider `O=C(C[n+]1ccccc1Cl)c1ccc(I)cc1`, for which the growth inhibition is 18.2% in assay [1]; 24.8% in assay [2]; 53% in assay [3]; 9.05% in assay [4]; 19.9% in assay [5]; 56.8% in assay [6].

Regarding `S=C1SCN(C2CCCCCCCCCCC2)CN1C1CCCCCCCCCCC1`, the growth inhibition in assay [1] was -52.5%; in assay [2], -29.1%; in assay [3] it was -17.9%; in assay [4], -3.7%; in assay [5], -20%; in assay [6] it was -40.5%.

For the molecule `Nc1nc(N)c2c(n1)CCC(CNc1ccc(C(=O)NC(CCC(=O)O)C(=O)O)cc1)C2` (stereo unspecified), the growth inhibition was 23.6% in assay [1]; 30.6% in assay [2]; 38.3% in assay [3]; 40.2% in assay [4]; -3.8% in assay [5]; 29.7% in assay [6].

For `CCCCc1ccc(-n2cnc3c(=O)[nH]c(N)nc32)cc1`, the growth inhibition in assay [1] is 5.15%; in assay [2], 29%; in assay [3], -8.3%; in assay [4], -0.4%; in assay [5], 30.8%; in assay [6], 26.5%.

On to `CCCCCCCCCCCCCCCc1cc(=O)n(-c2ccc(NC(C)=O)cc2)n1C`, for which the growth inhibition is -2% in assay [1]; -23.8% in assay [2]; -12.6% in assay [3]; 3.1% in assay [4]; -1% in assay [5]; -9.7% in assay [6].

Consider `O=C(O)C1=CC(c2ccccc2O)=NCCN1`, for which the growth inhibition is -20.8% in assay [1]; -0.75% in assay [2]; 0.7% in assay [3]; -34.6% in assay [4]; -4.1% in assay [5]; 3.6% in assay [6].

For `COc1ccc2c(c1)CN(C)c1ccc(OC)cc1CN2C`, the growth inhibition is 10.7% in assay [1]; -18.6% in assay [2]; 12.2% in assay [3]; 12.4% in assay [4]; 12.5% in assay [5]; 24.6% in assay [6].

On to `OC1C=CC2CCC1C2` (stereo unspecified), for which the growth inhibition is -4.85% in assay [1]; 7.15% in assay [2]; -16.4% in assay [3]; 6% in assay [4]; 10.8% in assay [5]; 5.2% in assay [6].

For `CSC1=NC=C(C#N)C2=NC(c3ccccc3)NN12` (stereo unspecified), the growth inhibition in assay [1] was -0.3%; in assay [2] it was -5.55%; in assay [3], -6.6%; in assay [4] it was -14.2%; in assay [5] it was 2.8%; in assay [6], 7%.

Regarding `CCc1cccc(CC)c1NC1=CC(=O)C(=O)c2ccccc21`, the growth inhibition in assay [1] was 22.4%; in assay [2], 11.4%; in assay [3], 10%; in assay [4], 18.8%; in assay [5], 34.2%; in assay [6] it was 18.2%.
